# Pf apPOL block – Pf-apPOL DNA polymerase inhibition; 0.25% of 210,000 active; Recombinant Pf-apPOL, molecular beacon fluorescence, 1.5 h; inhibition, % at 10 µM
# mHTT CaM bind – inhibitors of human mutant huntingtin-calmodulin interaction. 3.6% of 190,000 active. inhibition, % at 15 µM. AlphaScreen His-mHTT/GST-CaM binding, luminescence;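 further: 0% = both proteins with DMSO and 100% = one protein alone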
# * = called active by the depositor; x = not tested or not shown. The full list was thinned out, with hits kept by preference. No stated cut-off is given here; in the data, active means inhibition above about 50%; inactive means the rest.
SMILES,Pf apPOL block,mHTT CaM bind
O=C1C=CC(=NOC(=O)c2ccc(Cl)cc2)C=C1,-4,14
COC(CNC(=O)c1cccc(NS(=O)(=O)c2ccc(C)cc2)c1)OC,-4,3
O=C(Nc1ccc2c(N3CCOCC3)ncnc2c1)c1cccc(Br)c1,-3,54*
Oc1ccc(C=Nc2ccc(-c3ccccc3)cc2)cc1,-20,5
COc1ccc(Nc2nccc(C3CCCN(C(=O)c4ccc(C#N)cc4)C3)n2)cc1 (centres undefined),-5,12
Cc1cc(=O)[nH]c(SCC(=O)Nc2cc(C(F)(F)F)ccc2Cl)n1,-1,-4
N#C/C(=C\C=C\c1ccco1)c1nc2ccccc2s1,-10,76*
COc1cccc(C2CC(c3ccc4c(c3)OCO4)=NC3(CCN(C(C)C)CC3)N2)c1O (centres undefined),0,3
COc1ccc(-c2nnc3n2CCN(Cc2c(C)noc2C)C3)cc1,3,4
CCCc1ccc(Oc2cn[nH]c2-c2ccc(O)c(C)c2O)cc1,-7,90*
COCCNC(=O)C1c2cc(OC)c(OC)cc2C(=O)N(C)C1c1ccc(OC)c(OC)c1 (centres undefined),-2,1
CC(C)Cc1ccc(CN2C(C(C)C)C(=O)N(Cc3cn(CCC4OCCO4)nn3)CCS2(=O)=O)cc1 (centres undefined),-8,8
Cc1ccc(C(=O)NCc2c(C)nc3sc(C)nn23)cc1,-7,9
COc1cccc2sc(N(C)CC(=O)Nc3cccc(NS(C)(=O)=O)c3)nc12,-8,-1
CC(=O)N1c2c(cc(Br)cc2S(=O)(=O)NC2CCCCCC2)CC1C (centres undefined),-2,14
CC1(C)CC(=O)C2=C(C1)c1c(ccc3ncccc13)NC2c1ccc(Br)cc1 (centres undefined),3,25
CCOc1ccccc1NC(=O)c1c(NCc2cccnc2)sc2c1CCC(C)C2 (centres undefined),-18,25
O=C(Nc1ccc(F)cc1F)c1cnc2n(c1=O)CCS2,-4,0
COc1cc(C(CC(=O)N2CCCC2)c2c(OC)cc(OC)c3c(-c4ccccc4)cc(=O)oc23)cc(OC)c1OC (centres undefined),3,52*
CN(C)c1ccc(CCCNS(=O)(=O)c2ccc(Cl)s2)cc1,-10,65*
Cc1ccc(C(C)C)cc1OCCCCN1CCOCC1,-4,0
O=C(O)COc1c(Cl)cc(Cl)c2nsnc12,-3,3
Cc1ccc(S(=O)(=O)N2CCC(CCNC(=O)Nc3ccccc3)CC2)cc1,-3,53*
O=C(NCc1ccccc1)c1cccc(N2CCNC(c3ccccc3)C2)n1 (centres undefined),-23,22
Cc1nc(-c2cnccn2)[nH]c(=O)c1C,-12,71*
SMILES,Pf apPOL block,mHTT CaM bind
Cc1ccccc1C(=O)N1CCCN(C2CCN(Cc3ccc(F)cc3)C2=O)CC1 (centres undefined),0,57*
Cc1ccc(Nc2cc(C)c(O)c(C)c2)cc1,-5,84*
Cc1ccc(Nc2ccc(NC(=O)c3snnc3C)cc2)nn1,-4,100*
Cc1cc(Cc2cc(C(C)(C)C)c(O)c(C(C)(C)C)c2)c(O)c(C(C)(C)C)c1,x,9
O=C(NCCO)/C(=C\c1ccc2c(c1)OCO2)NC(=O)c1ccc(Br)cc1,2,0
O=C(c1ccoc1)N1CCCC(c2ccnc(Nc3cccc(F)c3)n2)C1 (centres undefined),-2,72*
O=C(C1CC1)N1CCN(c2[nH]ncc2-c2ccncc2)CC1,-3,-4
COc1ccc(C2CCCN2C(=O)c2cc(C3CCCCC3)no2)cc1 (centres undefined),1,-12
CN(C)S(=O)(=O)N1CCN(Cc2nnnn2-c2ccc(F)c(F)c2)CC1,2,1
COc1ccc(-c2csc(/C(C#N)=C/c3ccc(OC)o3)n2)cc1,-1,69*
CCOc1ccc(S(=O)(=O)N=C2C=C(Nc3cccc(C)c3)C(=O)c3ccccc32)cc1,2,82*
CCn1cnnc1C1CCCCN1S(=O)(=O)c1cccc(OC)c1 (centres undefined),3,2
Cc1cc(C)cc(NC(=O)C2CC(=O)N(CCc3c[nH]c4ccc(Cl)cc34)C2)c1 (centres undefined),-3,100*
Fc1ccc(-c2ccc(CNCc3ccco3)o2)cc1,-2,9
O=C(NCC#CCN1CCc2ccccc2C1)c1cc2ccccc2[nH]1,-6,28
COC(=O)CCCCCN1C(=O)C(=Cc2ccc(OC)c(OC)c2)SC1=S,-5,14
O=C(O)c1ccc(NC(=O)c2cccc([N+](=O)[O-])c2)cc1,-3,-8
COc1ccc(/C=C2N=C(/C=C/c3ccc(C)cc3)OC/2=O)c(OC)c1,-4,22
C=CCN1C(=O)/C(=C2\SC(N3CC(C)OC(C)C3)=NC2=O)c2cc(Br)ccc21 (centres undefined),x,54*
O=C(NCc1ccco1)Nc1ccc2nc(-c3ccco3)c(-c3ccco3)nc2c1,-2,96*
O=C(Cc1ccc(F)cc1)NCc1cccnc1-c1ccccc1,-13,-6
COc1ccc(/C=c2\sc3n(c2=O)CN(c2ccccc2)CN=3)cc1OC,-9,19
O=C(Nc1nnc(-c2ccsc2)o1)c1ccccn1,-181,100*
COc1ccc(C2C3=C(CCCC3=O)Nc3nc(-c4ccc(N(C)C)cc4)nn32)cc1OC (centres undefined),2,80*
Nc1ccc(-c2nc3ccc(-c4nc5ccc(N)cc5[nH]4)cc3[nH]2)cc1,5,51*
SMILES,Pf apPOL block,mHTT CaM bind
COc1ccc2c(=O)c3c(oc2c1)C(=O)N(CCN(C)C)C3c1ccc(C(C)(C)C)cc1 (centres undefined),-8,42
CN(C)c1cccc(C(=O)N2CCC(CCOc3cccc(F)c3)CC2)c1,-2,84*
Cc1nn(C)c(C)c1NS(=O)(=O)c1cc(C(F)(F)F)cc(C(F)(F)F)c1,5,x
COC(=O)C1CN(CCc2ccccc2)CCS(=O)(=O)N1Cc1ccccc1 (centres undefined),-3,12
CC(C)CC(=O)NC(c1cccs1)c1ccc2cccnc2c1O (centres undefined),-1,100*
O=S(=O)(Cc1nc(-c2cccc(Br)c2)no1)c1ccccc1,1,-54
CN(C)C(=O)NC(Nc1cccc([N+](=O)[O-])c1)C(Cl)(Cl)Cl (centres undefined),-2,0
COc1cc(/C=C2\SC(=Nc3ccccc3)NC2=O)cc(OC)c1OC,-16,18
CCC(C(=O)N1CCc2c(c(-c3nnc(-c4ccccc4F)o3)nn2C)C1)c1ccccc1 (centres undefined),-3,53*
COc1ccc(CNS(=O)(=O)c2ccc3nc(-c4ccccc4)[nH]c3c2)cc1,8,4
CCCNC(=O)c1ccc2ncc3c(=O)n(-c4ccc(F)cc4)[nH]c3c2c1,0,12
CCOc1cccc(=NCc2ccccc2)c2c(C)[nH]c(C)c12,0,76*
COc1cc(Br)c(-c2c(-c3ccc(Cl)cc3)cn3ccc4cc(OC)c(OC)cc4c23)cc1OC,x,27
O=C(CCC1CCN(c2cc(NC3CC3)ncn2)CC1)NCc1ccc(F)cc1Cl,-3,15
O=C(CCN1C(=O)S/C(=C\c2ccc(Cl)cc2)C1=O)N1CCOCC1,4,0
O=C(O)C1CCC(C(=O)O)(c2ccccc2)c2ccccc21 (centres undefined),-7,x
O=C1OC(c2ccc(I)cc2)=N/C1=C\c1ccccc1Cl,0,4

# Assay outcomes as filed in PubChem BioAssay.
